# Results from the supplement of paper PMC7858590.
# System: human monocyte-derived macrophages (polarized)
# Assay: cell shape (eccentricity) Z-score vs DMSO control; higher = more elongated, M2-like morphology
# Conditions: 5 µM; 24 h; macrophage state: M1-polarized (IFNg + TNFa), cytokines present during treatment
# Procedure: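 Primary-screen hits were rescreened on polarized hMDMs with the differentiating cytokines (IL-4 + IL-13 or IFNg + TNFa) kept in the medium during treatment with compound at 5 uM for 24 h. The eccentricity Z-score vs DMSO wells is averaged over experiments.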
row,SMILES,cell shape (Z-score)
1,NC(=O)C1CCCc2c1[nH]c1ccc(Cl)cc21 (stereo unspecified),-2.04
2,Nc1nc(Nc2ccccc2)nc2c1ncn2C1OC(CO)C(O)C1O (stereo unspecified),2.02
3,COc1cc2ncn(-c3cc(OCc4ccccc4C(F)(F)F)c(C(N)=O)s3)c2cc1OC,13.5
4,O=C(Cc1ccc(-c2ccc(OCCN3CCOCC3)cc2)cn1)NCc1ccccc1,9.67
5,CNC(=O)c1cc(Oc2ccc(NC(=O)Nc3ccc(Cl)c(C(F)(F)F)c3)cc2)ccn1,14
6,OC[C@H](Cc1ccccc1)Nc1nc(Oc2ccc3c(c2)CCC3)nc2c1ncn2Cc1ccc(-c2ccccc2)cc1,7.52
7,NC(=O)Nc1cc(-c2cccc(F)c2)sc1C(=O)N[C@H]1CCCNC1,7.81
8,c1ccc(-c2[nH]ncc2-c2ccnc3ccccc23)nc1,2.26
9,CC1CC(=O)c2c(ccc3c2C(=O)c2cccc(O)c2C3O)C1 (stereo unspecified),-2.52
10,Cn1c([N+](=O)[O-])cnc1COC(N)=O,-4.21
11,CC(C)(C)c1cc(C(=O)/C=C/c2ccc(C(=O)O)cc2)cc(C(C)(C)C)c1,-7.58
12,CCN(CC)C(=S)SSC(=S)N(CC)CC,-3.98
13,C#C[C@]1(O)CC[C@H]2[C@@H]3CCC4=Cc5oncc5C[C@]4(C)[C@H]3CC[C@@]21C,-4.38
14,O=c1cc(-c2ccccc2F)[nH]c2cc3c(cc12)OCO3,0.5
15,O=C1c2ccccc2-c2n[nH]c3cccc1c23,9.54
16,CCCCCCN(CCCCCC)C(=O)Cc1c(-c2ccc(F)cc2)[nH]c2ccccc12,-4.11
17,CC(N)C(=O)OC(C)(C)Cc1ccc(Cl)cc1 (stereo unspecified),-2.3
18,CC[C@]12CCCN3CCc4c(n(c5ccccc45)[C@@](O)(C(=O)OC)C1)[C@@H]32,-5.43
19,CN1CCN(c2nc(C3=C(c4c[nH]c5ccccc45)C(=O)NC3=O)c3ccccc3n2)CC1,-0.285
20,CC[C@@H]1C(=O)N(C)c2cnc(Nc3ccc(C(=O)NC4CCN(C)CC4)cc3OC)nc2N1C1CCCC1,-1.93
21,COc1ccc(-c2cc(=O)c3c(O)cc(O)cc3o2)cc1O,3.77
22,CNC(=O)c1cc(Oc2ccc(NC(=O)Nc3ccc(Cl)c(C(F)(F)F)c3)c(F)c2)ccn1,12.1

# Same assay, conditions: 5 µM; 24 h; macrophage state: M2-polarized (IL-4 + IL-13), cytokines present during treatment
row,SMILES,cell shape (Z-score)
1,CC1Nc2ccc(Cl)cc2S(=O)(=O)N1 (stereo unspecified),-1.89
2,C[C@@H]1O[C@@H](O[C@@H]2[C@@H](O)[C@H](OC(=O)[C@]34CCC(C)(C)CC3C3=CCC5[C@@]6(C)CC[C@H](OC7OC(CO)C(OC8OCC(O)C(O)C8O)C(O)C7O)C(C)(C)C6CC[C@@]5(C)[C@]3(C)CC4O)O[C@H]2CO)[C@H](O)[C@H](O)[C@H]1O[C@H]1OC[C@](O)(CO)[C@H]1O (stereo partly specified),-4.86
3,C[C@H]1CN([C@@H](C)CO)S(=O)(=O)c2ccc(C#Cc3ccncc3)cc2O[C@@H]1CN(C)C(=O)Nc1ccc2c(c1)OCO2,5.87
4,C=C(NC(=O)C(=C)NC(=O)c1csc(C2=N[C@@H]3c4csc(n4)[C@H]4NC(=O)c5csc(n5)[C@H]([C@](C)(O)[C@@H](C)O)NC(=O)[C@H]5CSC(=N5)/C(=C/C)NC(=O)[C@H]([C@@H](C)O)NC(=O)c5csc(n5)[C@]3(CC2)NC(=O)[C@H](C)NC(=O)C(=C)NC(=O)[C@H](C)NC(=O)[C@H]([C@@H](C)CC)N[C@@H]2C=Cc3c([C@H](C)O)cc(nc3[C@H]2O)C(=O)O[C@@H]4C)n1)C(N)=O [Thiostrepton.2mM],-5.55
5,CN1c2cc3c(cc2N=C(c2ccc(C(=O)O)cc2)c2ccccc21)C(C)(C)CCC3(C)C,-8.56
6,CC[C@@]1(O)C(=O)OCc2c1cc1n(c2=O)Cc2cc3c([N+](=O)[O-])cccc3nc2-1,-14.4
7,CC1(C)O[C@@H]2C[C@H]3[C@@H]4CCC5=CC(=O)CC[C@]5(C)[C@@]4(F)[C@@H](O)C[C@]3(C)[C@]2(C(=O)CCl)O1,-13.7
8,C=C(C(=O)O)[C@@H]1CC[C@@]2(C)CC[C@H](O)[C@@]2(C(C)=O)C1,-6.45
9,COC(=O)Nc1nc2cc(Sc3ccccc3)ccc2[nH]1,-6.87
10,CC(=O)Cc1cc(=O)c2c(C)cc(O)c(C3OC(CO)C(O)C(O)C3O)c2o1 (stereo unspecified),-1.16
11,COc1cc(C=O)cc2c1[nH]c1ccccc12,-3.04
12,CNCCC(Oc1ccc(C(F)(F)F)cc1)c1ccccc1 (stereo unspecified),7.81
13,CCCCC[C@H](O)/C=C/[C@H]1[C@H](O)CC(=O)[C@@H]1CCCCCCC(=O)O,-28.2
14,CCN(CCCCOC(=O)c1ccc(OC)c(OC)c1)C(C)Cc1ccc(OC)cc1 (stereo unspecified),-4.84
